Results filed as inconclusive are left out. Calls of active or inactive are those of the source. Calls follow the shape of the dose curve; as a rule, active = well fitted cell-killing curve with a large enough effect in the repeat runs; inconclusive = weak or mixed curves, or effect the other way; inactive = no such curve, though single readings can be large or run the other way.

The nature of this assay: qHTS assay to identify small molecule antagonists of the vitamin D receptor (VDR) signaling pathway - cell viability counter screen (AID 743225). Also: nearly all actives have a fitted effect of over 50% in size. Conditions: VDR-bla HEK293T viability, CellTiter-Glo luminescence, 16 h; series mostly up to 61 µM. An excerpt:
U.S. Tox21 Program National Center for Advancing Translational Sciences [NCATS] NIH Chemical Genomics Center [NCGC] U.S. Environmental Protection Agency [EPA] National Institutes of Environmental Health Sciences [NIEHS] National Toxicology Program [NTP] U.S. Food and Drug Administration [FDA] Tox21 Assay Overview: The vitamin D receptor (VDR), a member of nuclear hormone receptor superfamily, plays a critical role in calcium homeostasis and bone metabolism. It is also involved in cell differentiation and growth, and thrombogenicity. To identify the compounds that inhibit VDR signaling, the VDR-UAS-bla HEK 293T cell line (Invitrogen, Carlsbad, CA, USA) containing a beta-lactamase reporter gene under the control of an upstream activator sequence (UAS) was used to screen the Tox21 10K compound library. The cytotoxicity of the Tox21 compound library against the VDR-bla cell line was tested in parallel by measuring the cell viability using CellTiter-Glo assay (Promega, Madison, WI) in the same wells.
Tox21 Assay Protocol Summary: VDR-bla cells were dispensed at 2,000 cells/5 uL of assay medium per well into black wall/clear-bottom 1536-well plates using a Multidrop Combi (Thermo Fisher Scientific, Waltham, MA) dispenser. After the assay plates were incubated at a 37C and 5% CO2 for 4 h, 23 nL of compounds dissolved in DMSO, positive controls or DMSO only was transferred to the assay plate by a Pintool station (Kalypsys, San Diego, CA), followed by addition of 1 uL of 1-alpha, 25-Dihydroxy Vitamin D3 (3 nM, final concentration in the wells) using a Bioraptr Flying Reagent Dispenser (FRD) workstation (Beckman Coulter, Indianapolis, IN). The plates were incubated at 37C and 5% CO2 for 16 h, and then 1 uL of LiveBLAzerTM B/G FRET substrate was added using a Bioraptr FRD. The plates were incubated at room temperature for 2 h and fluorescence intensity was measured by an Envision plate reader (PerkinElmer, Shelton, CT). For cell viability readout that measures cytotoxicity, 3 ul/well of CellTiter-Glo reagent was added into the assay plates using a Bioraptr FRD. After 30 min incubation at room temperature, the luminescence intensity in the plates was measured using a ViewLux plate reader (PerkinElmer).
As to `OCCCCO`, the compound was classed as inactive.

In the case of `ClCCOCCCl`, the compound was called inactive.

As for `OCc1ccco1`, the outcome was inactive.

With `CC[N+](=O)[O-]`, the outcome was inactive.

For `Cc1cccc(N)c1C`, the call was inactive.

On to `O=[N+]([O-])c1ccc(Cl)cc1`, for which the result was inactive.

On to `CNCC(O)c1ccc(O)cc1` (stereo not given), for which the result was inactive.

With `CN1C(=O)CCS(=O)(=O)C1c1ccc(Cl)cc1` (stereo not given), the compound was classed as inactive.

Turning to `CNC(=O)O/N=C/C(C)(C)S(C)(=O)=O`, the call was inactive.

Turning to `CC(C)CCCCCCOC(=O)c1ccccc1C(=O)OCCCCCCC(C)C`, the result was inactive.

For the compound `COc1cc(-c2ccc(N)c(OC)c2)ccc1N`, the outcome was inactive.

Regarding `Nc1ncc([N+](=O)[O-])s1`, the compound was called inactive.

As for `O=C(O)C(Br)Br`, the compound was classed as inactive.

As for `CCSC(=O)N1CCCCCC1`, the result was inactive.

Consider `C=C(C)C(=O)OCC(CC)CCCC` (stereo not given), for which the compound was classed as inactive.

On to `CCOC(=O)CC(SP(=O)(OC)OC)C(=O)OCC` (stereo not given), for which the outcome was inactive.

Consider `C=CC#N`, for which the compound was called inactive.

For `N#Cc1cccc(C#N)c1`, the call was inactive.

Turning to `COP(=S)(OC)Oc1ccc(SC)c(C)c1`, the call was inactive.

On to `COS(=O)(=O)OC`, for which the call was inactive.

Take `FC(F)(F)c1ccc(Cl)cc1`: the compound was classed as inactive.

In the case of `Cc1ccc(O)c(C)c1`, the call was inactive.

With `CCCOC(=O)c1ccccc1C(=O)OCCC`, the outcome was inactive.

Regarding `CCCCCCCCCCCCCCCCCC(=O)O`, the result was inactive.

Turning to `Nc1ccc([As](=O)(O)O)cc1`, the result was inactive.

Turning to `O=C(O)C1C(C(=O)O)C2(Cl)C(Cl)=C(Cl)C1(Cl)C2(Cl)Cl` (stereo not given), the compound was called inactive.

As for `C=CC(=O)OCC(CC)CCCC` (stereo not given), the compound was called inactive.

As for `COC(=O)Nc1cccc(OC(=O)Nc2cccc(C)c2)c1`, the compound was called inactive.

As to `C=CC(=O)OCCCCCC(C)C`, the compound was classed as inactive.

Take `O=P1(NCCCl)OCCCN1CCCl` (stereo not given): the call was inactive.

For `Cc1cc(O)ccc1Cl`, the result was inactive.

Take `CN(C)C(=O)Nc1cccc(C(F)(F)F)c1`: the outcome was inactive.

Regarding `c1ccc2c(c1)CCCC2`, the outcome was inactive.

Turning to `CC(C)c1cccc(C(C)C)c1O`, the call was inactive.

Consider `Oc1c(Br)cc(Br)cc1Br`, for which the result was inactive.

With `N#CN=C(N)N`, the compound was classed as inactive.

On to `Nc1cccc(Cl)c1`, for which the call was inactive.

Turning to `COc1nc(NC(C)C)nc(NC(C)C)n1`, the compound was called inactive.

In the case of `C=CCN=C=S`, the compound was classed as inactive.

Regarding `Oc1ccc(Cl)cc1`, the compound was classed as inactive.
